High-throughput results: PubChem BioAssay, National Center for Advancing Translational Sciences (NCATS)
BRCA1 expr up = activators of BRCA1 expression | Potency, µM (top dose mostly 46.1 µM), without a hit: at the top dose activation, actives largely listed as activators | AID 624202 | MCF7-BRCA1-FFLuc reporter, luminescence, 48 h; response scale: scaled: vehicle 0%, 10 µM genistein 100% | 380,000 tested, 1.1% active; note: nearly all actives have a fitted effect of over 80% in size
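Using MCF7 cells harboring a BRCA1 firefly luciferase reporter, plated 2 h before compound pinning, the screen measured luminescence after 48 h incubation. Responses were normalized to DMSO and 10 microM genistein, then fitted for concentration-effect.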
GLP1R cytotox = cytotoxicity in counter-screen for GLP-1R inverse agonists; HEK293 cAMP-luciferase reporter cells, luminescence, 24 h; Potency, µM (top dose mostly 38.3 µM), inactives show at the highest dose activity change, negative = inhibition, usual class: inhibitors; AID 624418; 410,000 tested, 0.13% active;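 note: loss of luciferase light is scored as toxicity; % is set by controls: 0 for no effect and ±100 for the full control effect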
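To flag toxic compounds, the library was rerun on cells for 24 hr at 37 deg C and 5% CO2. Viability-linked luminescence was captured 12 min after adding luciferase detection reagent.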
GLP-1R agonist = GLP-1 receptor (human) agonism | HEK293 GLP-1R CRE-luciferase, luminescence, 4-6 h; cells express a hypersensitive GLP-1R form | Potency, µM (doses to about 45.6 µM), without a hit: top-dose activation, hits mostly activators | 380,000 tested, 0.007% active | AID 624172; note: % of control where 0% means no effect
Target sequence (P43220 whole entry, looked up): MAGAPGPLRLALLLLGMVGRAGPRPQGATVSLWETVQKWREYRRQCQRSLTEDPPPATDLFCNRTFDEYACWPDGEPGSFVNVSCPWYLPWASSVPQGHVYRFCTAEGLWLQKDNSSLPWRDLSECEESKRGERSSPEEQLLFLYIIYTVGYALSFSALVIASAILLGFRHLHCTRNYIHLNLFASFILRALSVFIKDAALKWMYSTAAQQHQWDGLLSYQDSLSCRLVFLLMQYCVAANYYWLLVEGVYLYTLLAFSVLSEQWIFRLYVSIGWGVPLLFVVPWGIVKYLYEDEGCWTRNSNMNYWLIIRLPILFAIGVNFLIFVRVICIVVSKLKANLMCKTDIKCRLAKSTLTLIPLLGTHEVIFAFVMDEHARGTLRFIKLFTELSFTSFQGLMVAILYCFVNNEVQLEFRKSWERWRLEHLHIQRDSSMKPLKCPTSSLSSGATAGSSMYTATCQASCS
GLP-1R inv ag = acts as inverse agonist at human GLP-1 receptor; HEK293 GLP-1R CRE-luciferase, luminescence, 24 h; GLP-1R form is constitutively active; P43220; 410,000 tested, 1.6% active; Potency, µM (titrated, usually from 38.3 µM), for the others: at the top dose activity change, negative = inhibition, actives largely listed as inhibitors; note: % is set by controls: 0 for no effect and ±100 for the full control effect; nearly all actives have a fitted effect of over 55% in size
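GLP-1R inverse agonism mode: basal reporter luminescence in engineered HEK293 cells measured after one day of compound exposure at 37 deg C, with a 12 min room-temperature detection step.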
* hit, by the source's call; u = inconclusive; x = not tested or not shown; [ ] = remark or other dose. A selection: hits, their analogues and other compounds. The true share with any hit is near 2.6%. Calls come from the whole dose curve; as a rule, active = well fitted curve in the direction sought with a large enough effect; inconclusive = small, poorly fitted or top-dose-only effect, or another doubt; inactive = no such curve, though single readings can be large; an effect the other way counts as inactive or inconclusive. Potency is the fitted concentration of half-maximal effect.

SMILES	BRCA1 expr up	GLP1R cytotox	GLP-1R agonist	GLP-1R inv ag
CCOc1ccc(/C=N/NC(=O)c2ccoc2C)cc1OC	10µM*	10.1%	21.5%	21.5%
CCOC(=O)c1c(C)cc2c(CO)n[nH]c(=O)c2c1C	15.4%	1.7%	7.4%	-16.1%
CC(C)(O)C#Cc1ccc(C(=O)NCCC(=O)O)s1	1.9%	-17.7%	3.9%	12.8%
O=C(Nc1ccc(NC(=O)c2cccs2)cc1)c1cccs1	24.5%	-10.3%	9.9%	15.6%
CC(=O)c1c(C)[nH]c(C(=O)Nc2ccc(C)c(S(=O)(=O)N(C)C)c2)c1C	25.7%	-1.2%	1.4%	-5.3%
COc1ccc(CCNC(=O)c2nn(C)cc2Cl)cc1	7.94µM*	-3.6%	-0.8%	61.2%
Cc1ccc(O)c(-c2cc(-c3ccccc3[N+](=O)[O-])[nH]n2)c1	-31.5%	u	-1.1%	u
Cc1nc(NC(=O)c2cccnc2Cl)sc1C	3.16µM*	1.4%	-0.1%	-17.4%
Cc1cc(C)nc(NC(=O)/C=C/c2ccccc2Cl)c1	3.16µM*	2.8%	1.8%	u
O=C(CC(c1ccccc1)c1ccccc1O)NCc1ccccc1Cl (centres undefined)	-58.9%	-15.3%	-10.2%	10µM*
c1ccc2c(-c3cncc4ccccc34)cncc2c1	-13.8%	-6.7%	3.7%	2µM*
Oc1ccc(-c2nc3ccccn3c2Nc2ccc3c(c2)OCCO3)cc1	x	-3.5%	x	-9.1%
CC1CCN(Cc2c(C(=O)N/N=C/c3cc(Cl)ccc3O)nnn2-c2nonc2N)CC1	-90.6%	-6.0%	2.4%	u
CCOc1ccc(C(=O)Cc2cc3cccc(OC)c3oc2=O)cc1	22.7%	-1.5%	15.8%	u
Cc1[nH]n(-c2ccccc2)c(=O)c1/C=N/NC(=O)c1cccc(F)c1	-49.1%	-16.1%	0.0%	7.94µM*
Cc1cccc(-n2cnc(C(=O)NC3CCCCCC3)c2)n1	10µM*	8.6%	20.7%	-17.0%
Cc1nc(-c2ccc(NC(=O)c3ccco3)cc2)cs1	u	23.7%	-5.6%	1µM*
Cc1ccccc1NC(=O)c1ccc(F)c(S(=O)(=O)N(C)C2CCCCC2)c1	x	-1.1%	x	10µM*
COc1ccc(OCC(=O)Nc2c(C(=O)N(CCN(C)C)Cc3ccco3)oc3ccccc23)cc1	-29.0%	10.3%	5.4%	7.94µM*
N#CC(C#N)=c1ccc2c(c1)NC1(CCCCC1)N=2	-100.7%	10µM*	0.1%	164.0%
CC(=O)Cc1nsc(NC(=O)c2cn(-c3ccccc3)nc2-c2ccc(Br)cc2)n1	0.6%[1.84 µM]	1.4%	1.1%	-2.0%
CCn1c(O)c(N=NC(=S)NCC2CCCO2)c2ccccc21 (centres undefined)	-37.9%	u	7.2%	2.82µM*
Cc1cccc(C2c3[nH]c4ccccc4c3CCN2C(=O)c2noc3c2CCCC3)n1 (centres undefined)	-51.3%	-9.1%	17.2%	7.08µM*
N#Cc1nc(-c2ccccc2)cc(-c2ccccc2)n1	-7.5%	x	x	x
COc1ccc(OCc2csc(N)n2)cc1	10µM*	4.1%	7.9%	0.7%
SMILES	BRCA1 expr up	GLP1R cytotox	GLP-1R agonist	GLP-1R inv ag
Cc1cc(C)c(Cn2cnc3nc4c(cc3c2=O)CCCC4)c(C)c1	x	1.9%	x	u
Nc1ncc(-c2ccc(F)cc2)nc1N1CCN(CCO)CC1	19.4%	1.9%	7.5%	24.3%
COc1cccc(C2=C(C(C)=O)Sc3nnc(C4CCCCC4)n3N2C(C)=O)c1	x	0.8%	x	9.6%
CC1=CS/C(=C(/C#N)C(=O)N2CCCCC2)N1c1ccccc1	38.7%	3.8%	8.9%	3.1%
COc1ccc([N+](=O)[O-])cc1NC(=S)NC(NC(=O)Cc1ccc(OC)c(OC)c1)C(Cl)(Cl)Cl (centres undefined)	-62.2%	u	-5.0%	4.47µM*
Cc1ccc2c(c1)c(N=NC(N)=S)c(O)n2Cc1ccccc1	-15.2%	u	7.8%	-3.8%
O=P(O)(O)OC(Cn1cncn1)(Cn1cncn1)c1ccc(F)cc1F	x	x	-2.3%	x
Cc1ccc(N2C(=O)NC(NC(=O)C3CC3)(C(F)(F)F)C2=O)cc1 (centres undefined)	-6.6%	-4.6%	-1.6%	-12.2%
CCOC(=O)c1c(C)[nH]c(C(=O)OCC(=O)N2c3ccccc3CC2C)c1C (centres undefined)	-15.1%	-16.8%	-1.0%	8.91µM*
CCCOc1ccccc1C1C(C(=O)Nc2ccccc2)=C(C)Nc2nnnn21 (centres undefined)	x	u	x	8.91µM*
Cc1cccc(NC(=S)N/N=C/c2cccc(O)c2)c1C	-32.9%	u	3.5%	7.94µM*
O=C(N/N=C1\CCc2ccccc21)c1ccccc1Cl	2µM*	-8.1%	23.8%	-10.9%
COC(=O)C1=C(N)Oc2cc(C)n(CC3CCCO3)c(=O)c2C1c1ccccc1OC (centres undefined)	0.7%	-6.8%	-7.3%	7.0%
O=C(Nc1ccc(OC(F)(F)F)cc1)c1nc2ccccc2nc1N1CCCCC1	x	9.6%	x	-2.6%
CC(C)c1c(C(=O)N/N=C/c2cccc3ccccc23)nnn1-c1nonc1N	-47.4%	-20.0%	-1.7%	6.31µM*
O=C(CN1CCN(c2ccc(Cl)cc2)CC1)Nc1ccc(F)cc1	3.1%	5.0%	-0.2%	u
COc1cccc2cc(C(=O)NC3CC4CCC3C4)oc12 (centres undefined)	41.2%	-7.6%	3.0%	10µM*
COc1cc(-c2nnc(SCC3(c4ccc(Br)cc4)OCCO3)o2)cc(OC)c1OC	-71.6%	9.3%	4.5%	3.98µM*
O=C(NCCN1CCOCC1)c1ccc(Cl)c(S(=O)(=O)N2CCCCC2)c1	-33.7%	6.3%	3.3%	-5.9%
COc1cccc(CN(C(=O)c2oc3cc(C)ccc3c2C)C2CCS(=O)(=O)C2)c1 (centres undefined)	x	u	x	-16.3%
O=C(CN1C(=O)C2C3C=CC(C3)C2C1=O)Nc1ccc2c(c1)OCCO2 (centres undefined)	12.6µM*	-0.6%	-7.6%	2.9%
COc1ccccc1N=Nc1c(C)[nH]n(-c2ccccc2)c1=O	-47.7%	9.9%	3.3%	6.6%
Cc1ccc(Nc2ncnc(-n3cccc3)n2)cc1Cl	6.31µM*	-15.3%	14.7%	-10.8%
CC(C)(C)C1CCc2c(sc(NC(=O)c3cc4ccccc4c(=O)o3)c2C(N)=O)C1 (centres undefined)	x	-7.5%	x	4.7%
CCOC(=O)N1CCN(C(=O)c2cc3c(s2)-c2c(C)cccc2OC3)CC1	3.0%	15.4%	11.2%	u
C[C@H](CO)N1C[C@H](C)[C@H](CN(C)S(=O)(=O)c2cccc(F)c2)OCc2ccccc2-c2c(n(C)c3ccccc23)C1=O	-61.2%	-27.9%	8.3%	11.2µM*
CC(C)(C)c1cc(NC(=O)c2cccnc2)no1	7.08µM*	3.9%	-0.4%	-1.8%
Cc1ccc(C)n1-c1c(C(=O)NCC(C)c2ccccc2)sc2ncccc12 (centres undefined)	x	-6.2%	x	u
